Screens (PubChem BioAssay)
Tgondii IFNg: T. gondii growth inhibition with IFN-gamma, primary screen, cell-based | Toxoplasma gondii growth in IFN-gamma-treated host cells; stronger effect = lower value | activity change, negative = inhibition, % (no concentration beside the values) | 69,000 tested, 3.8% active; in the data active = activity change below about -70%, passing the limit was not always enough;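 also: host cells are HeLa cells infected with Toxoplasma gondii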
Active calls of the source: *; ! = a repeat was not active. Only a selection was taken, and hits are over-represented in it overall.

How did COC(=O)c1c(NCc2ccccc2F)c2cccc(Cl)c2[nH]c1=O do in these assays?
Tgondii IFNg: -38

What do the screens show for `Cc1ccc(C(=O)Nc2ccc(-c3nc(Cn4nc(C)cc4C)c(C)o3)cc2)cc1`?
Tgondii IFNg: -55

What do the screens show for `FC(F)(F)c1ccccc1-n1ccnc1`?
Tgondii IFNg: 18

How did Cc1ccc(S(=O)(=O)Nc2nc(C)c(NC(=O)Nc3nc(C)cc(C)n3)s2)cc1 do in these assays?
Tgondii IFNg: 3

How did Cc1ccc(Sc2ccc(C(=O)c3ccccc3)cc2)cc1 do in these assays?
Tgondii IFNg: -78*

What do the screens show for `CN(Cc1ccccn1)C1COC2(CCN(Cc3cccnc3)CC2)C1` (centres undefined)?
Tgondii IFNg: -3

How did CC(C)(Cc1ccc2ccccc2c1)NC[C@@H](O)COc1cccc(Cl)c1C#N do in these assays?
Tgondii IFNg: -72*

How did COc1cccc2c(=O)c3ccccc3oc12 do in these assays?
Tgondii IFNg: 39

Results for CCc1csc(-c2ccc(N3CCN(C(=O)C4CCN(C(C)=O)CC4)CC3)nc2)n1 ?
Tgondii IFNg: 11

Results for CCCc1nc(C)cc(-c2ccc(OC)nc2)n1 ?
Tgondii IFNg: 18

What do the screens show for `O=C(c1cc2cccnc2n(Cc2ccc(F)cc2)c1=O)N1CCCC1`?
Tgondii IFNg: 50

Results for CCc1ccc(-c2nccn2CCc2nc(-c3cccnc3)no2)nc1 ?
Tgondii IFNg: 74

Results for COCC(c1ccccn1)N(C)C(=O)c1cnc(-c2ccccc2)nc1 (centres undefined) ?
Tgondii IFNg: 3

Results for CCN1C(=O)CO[C@H]2CN(C(=O)C3CCOCC3)C[C@@H]21 ?
Tgondii IFNg: -34

What do the screens show for `CCCCN(Cc1cccnc1)C(=O)c1ccccc1C1CCNC1` (centres undefined)?
Tgondii IFNg: 1

What do the screens show for `CC(=O)N1CC(=O)N(c2ccccc2)CC12CCN(CC1CCOCC1)C2` (centres undefined)?
Tgondii IFNg: -86*

How did O=C(NCc1ccc(C(F)(F)F)cc1)c1cn2c(n1)CCCC2 do in these assays?
Tgondii IFNg: -26

What do the screens show for `Cc1ccc2c(c1)NC1(CCN(C(=O)Nc3cccc(C(F)(F)F)c3)CC1)c1cccn1-2`?
Tgondii IFNg: 81

How did CC(=O)N1CCC(C(=O)NCCc2cc(N(C)C)nc(-c3ccccn3)n2)CC1 do in these assays?
Tgondii IFNg: -3

How did COC(=O)c1cccc(C2CC(=O)Nc3cc(O)c(C)cc32)n1 (centres undefined) do in these assays?
Tgondii IFNg: -81*

Results for C[C@@H]1CN([C@@H](C)CO)C(=O)c2cc(/C=C/c3ccccc3)cnc2O[C@@H]1CN(C)S(=O)(=O)c1ccccc1F ?
Tgondii IFNg: -7

Results for COc1cc(Cl)cc(CN2CCCC(C(=O)N3CCCC3)C2)c1OC (centres undefined) ?
Tgondii IFNg: 6

How did O=c1[nH]cnc2c1ncn2[C@@H]1O[C@H](CO)[C@@H](O)[C@H]1O do in these assays?
Tgondii IFNg: 9

Results for CCCCCCCC(=O)Nc1nnc(Sc2ccnc3cc(Cl)ccc23)s1 ?
Tgondii IFNg: -94*

What do the screens show for `O=C(Nc1cnc2n1CCCC2)c1cccc2cnccc12`?
Tgondii IFNg: 0

What do the screens show for `Cc1nc(-c2ccccc2)sc1CCNC(=O)C(=O)Nc1ccc2c(c1)OCO2`?
Tgondii IFNg: -93*

How did Cc1ccc(S(=O)(=O)N2CCC3(CC2)C(=O)NCCN3Cc2ccccc2)cc1 do in these assays?
Tgondii IFNg: 16

What do the screens show for `Cc1nc(-c2cccc(-n3ccnc3C3CCOC(C)(C)C3)c2)n[nH]1` (centres undefined)?
Tgondii IFNg: -9

Results for Cc1nc2nnc3ccc(C(=O)N(C)Cc4ccccn4)cc3c2n1Cc1ccccc1 ?
Tgondii IFNg: -109*

How did CN(C)C(=O)CN1C[C@@H]2CCN(C(=O)NCc3ccccc3)CC[C@H]2S1(=O)=O do in these assays?
Tgondii IFNg: -13

Results for COc1ccc(-c2cc(-c3ccccc3)c(-c3ccccc3)o2)cc1 ?
Tgondii IFNg: -16

How did Cc1ncc(C(=O)N2CCC(c3cc4nc(C(C)C)cc(C(F)(F)F)n4n3)CC2)c(C)n1 do in these assays?
Tgondii IFNg: -3

What do the screens show for `O=c1[nH]nc(Cc2ccncc2)n1CCc1ccccc1F`?
Tgondii IFNg: -10

How did CCOc1ccc2[nH]c(=O)c(CNCCO)cc2c1 do in these assays?
Tgondii IFNg: -101*

Results for Cc1cccc(-n2ncc3c(NCCCn4ccnc4)ncnc32)c1 ?
Tgondii IFNg: 58

What do the screens show for `Cc1cc(C)n(Cc2nc(-c3ccc(NC(=O)c4ccc(F)cc4)cc3)oc2C)n1`?
Tgondii IFNg: -68

What do the screens show for `CNC(=O)c1ccc(C2CCCN2C(=O)c2cc(CC(C)C)nn2C)s1` (centres undefined)?
Tgondii IFNg: -4
